{"source": "PubChem BioAssay AID488896", "about": "(Broad Institute, 2010)", "note": "Hit rate of the full screen: of about 320,000 compounds, about 3,100 (0.97%) were called active. The entries come from a sample that favours actives as a whole. Unmarked numbers belong to inactive results.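 How the source made its calls: active means mean replicate inhibition of at least 70% and a set share of replicates each scoring 70 or more; inconclusive means meets just one of the two criteria; inactive means fails both criteria.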"}
{"target": "Scavenger receptor class B member 1 (Mus musculus) (UniProt Q61009)", "sequence (Q61009 whole entry, looked up)": "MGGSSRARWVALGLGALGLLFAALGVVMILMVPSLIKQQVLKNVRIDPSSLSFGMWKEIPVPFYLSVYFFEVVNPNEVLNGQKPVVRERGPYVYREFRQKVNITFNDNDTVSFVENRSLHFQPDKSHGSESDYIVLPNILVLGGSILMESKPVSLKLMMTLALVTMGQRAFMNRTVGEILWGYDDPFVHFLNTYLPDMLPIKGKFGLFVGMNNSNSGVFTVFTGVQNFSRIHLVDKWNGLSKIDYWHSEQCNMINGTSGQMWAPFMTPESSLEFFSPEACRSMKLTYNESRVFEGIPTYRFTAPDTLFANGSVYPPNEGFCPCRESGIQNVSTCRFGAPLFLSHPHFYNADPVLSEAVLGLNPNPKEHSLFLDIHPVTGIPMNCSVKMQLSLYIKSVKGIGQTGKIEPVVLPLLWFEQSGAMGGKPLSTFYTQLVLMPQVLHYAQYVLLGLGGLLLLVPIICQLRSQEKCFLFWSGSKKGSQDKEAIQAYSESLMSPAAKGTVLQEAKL", "assay": "mouse SR-BI DiI-HDL uptake blockers – ldlA[mSR-BI] cells, fluorescence, single point, primary screen (AID 488896);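 further: 0% = median of neutral control wells and 100% = median of positive control wells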", "conditions": "ldlA[mSR-BI] CHO cells, 3 h, at 12.5 µM, active compounds read high"}
{"smiles": "Cc1cc(C(=O)CSc2nc(N)cc(=O)[nH]2)c(C)n1CCc1ccc(Cl)cc1", "inhibition": "83.8% (active)"}
{"smiles": "CCN1C[C@@H]2[C@@H]3C(=O)N(C)C(=O)[C@@H]3[C@](C)(C1=O)N2C(=O)c1ccccc1", "inhibition": "27.8%"}
{"smiles": "CCC(=O)c1ccc(OC(=O)/C=C/c2cc(OC)c(OC)c(OC)c2)cc1", "inhibition": "48.6%"}
{"smiles": "Cc1c(Cl)c([N+](=O)[O-])nn1CCCC(=O)Nc1cc(Cl)ccc1Cl", "inhibition": "-14.8%"}
{"smiles": "O=C1OC(Oc2ccc(Br)cc2)(c2ccccc2)c2ccccc21", "note": "(stereo unspecified)", "inhibition": "0.981%"}
{"smiles": "O=C(N/N=C/c1ccc(OC(=O)c2ccccc2Cl)cc1)c1ccc(O)cc1", "inhibition": "44.4%"}
{"smiles": "CCCCCC(=O)NC(=S)NNC(=O)c1ccc([N+](=O)[O-])cc1", "inhibition": "11.5%"}
{"smiles": "NC(=O)C1(Nc2ccccc2Cl)CCCC1", "inhibition": "-5.33%"}
{"smiles": "CCOC(=O)[C@H]1[C@H]2COc3ccc(Br)cc3[C@@H]2N2C(=O)CN(C)C(=O)[C@@]12C", "inhibition": "-11.5%"}
{"smiles": "CC(=O)N1CCN(C(=O)Nc2cccc(C(F)(F)F)c2)CC1", "inhibition": "-9.59%"}
{"smiles": "CCOC(=O)/C(C#N)=C/c1ccc(OCC(=O)Nc2ccccc2)c(OC)c1", "inhibition": "-11.4%"}
{"smiles": "CCCCN1C(=O)/C(=C2/C=CC=CN2C)SC1=S", "inhibition": "8.97%"}
{"smiles": "CCn1c(-c2cc(OC)ccc2OC)csc1=Nc1c(C)n(C)n(-c2ccccc2)c1=O", "inhibition": "-4.8%"}
{"smiles": "CCc1ccnc(NC(=O)Nc2ccc(OCc3ccccc3)cc2)c1", "inhibition": "81.9% (active)"}
{"smiles": "CCN(CC)S(=O)(=O)c1cccc(NC(=O)c2ccc(S(=O)(=O)N3CCCC3)cc2)c1", "inhibition": "41.2%"}
{"smiles": "O=C(NCCc1ccc(F)cc1)c1n[nH]c2ccccc12", "inhibition": "22.1%"}
{"smiles": "O=C(Nc1ccc(C(F)(F)F)cc1)c1cccc(-n2cnnn2)c1", "inhibition": "9.16%"}
{"smiles": "CN(C(=O)c1ccccn1)c1nnc(-c2ccccn2)s1", "inhibition": "-7.4%"}
{"smiles": "COc1ccc(OCC(=O)Nc2ccc(N3CCC(C)CC3)cc2)cc1", "inhibition": "65.5%"}
{"smiles": "N#CC(Cc1cc2ccccc2n1S(=O)(=O)c1ccccc1)OCc1ccccc1", "note": "(stereo unspecified)", "inhibition": "4.98%"}
{"smiles": "O=C(Cc1cc(=O)[nH][nH]1)N/N=C/c1ccccc1[N+](=O)[O-]", "inhibition": "-19.1%"}
{"smiles": "CCN1C(=O)/C(=C\\N2CCN(c3cccc(Cl)c3)CC2)SC1=S", "inhibition": "8.1%"}
{"smiles": "Cc1cccc(NC(=O)c2cc([N+](=O)[O-])ccc2N2CCN(C)CC2)c1", "inhibition": "13.3%"}
{"smiles": "CC(=O)c1ccc(N=C2SCCCN2C(=O)C2CCCCC2)cc1", "inhibition": "78.7% (active)"}
{"smiles": "CCC(C(=O)OCC(=O)Nc1c(Cl)cc(Cl)cc1Cl)c1ccccc1", "note": "(stereo unspecified)", "inhibition": "-13.8%"}
{"smiles": "Cc1ccc(C(=O)O)cc1NC(=O)c1ccc(Cn2nc(C)c(Cl)c2C)o1", "inhibition": "4.04%"}
{"smiles": "COC(=O)CCc1sc(Nc2ccc(Br)cc2)nc1-c1ccc(OC)cc1", "inhibition": "87.4% (active)"}
{"smiles": "O=C(Nc1c[nH]c(=O)[nH]c1=O)OCc1ccccc1", "inhibition": "-8.08%"}
{"smiles": "Oc1cccc(/C=N/Nc2ccc(Cl)nn2)c1O", "inhibition": "10.6%"}
{"smiles": "COc1cc2c(cc1OC)C1C(=O)c3cc(OS(C)(=O)=O)c(OC)cc3C1N(C)C2=O", "note": "(stereo unspecified)", "inhibition": "-1%"}
{"smiles": "CC[C@]12c3[nH]c4cc(CCC(=O)N(C)C)ccc4c3CCN1C(=O)[C@@H](CC(=O)NCc1ccco1)C[C@@H]2C(=O)N1CCN(C(=O)c2ccco2)CC1", "inhibition": "2.87%"}
{"smiles": "O=C(NCC1CCCO1)c1cc2c([nH]c3ccccc32)c(-c2ccc(F)cc2)n1", "note": "(stereo unspecified)", "inhibition": "64.1%"}
{"smiles": "O=C(NNc1c2ccccc2nc2ccccc12)c1cc2ccccc2cc1O", "inhibition": "117% (active)"}
{"smiles": "O=C(Nc1ccc2ccccc2c1[N+](=O)[O-])c1ccccc1", "inhibition": "14.4%"}
{"smiles": "COc1ccc(-c2csc(Cc3nc(O)cs3)n2)cc1", "inhibition": "56.2%"}
{"smiles": "NC(=O)c1ccc(N2CCCC2)nc1", "inhibition": "-0.443%"}
{"smiles": "Cc1cccc(NC(=O)c2sc3nc(N4CCOCC4)c4c(c3c2N)CCCC4)c1", "inhibition": "68%"}
{"smiles": "CCOc1cc(N2CCOCC2)c(OCC)cc1NC(=O)c1ccc(C)s1", "inhibition": "37%"}
{"smiles": "COc1ccc(NC(=O)c2cccc(NC(=O)c3ccco3)c2)c(OC)c1", "inhibition": "75.7% (active)"}
{"smiles": "CCOc1ccc(-n2c(SCC(=O)Nc3cc(C(=O)O)ccc3Cl)nc3ccccc3c2=O)cc1", "inhibition": "-14%"}
{"smiles": "CCCC(=O)N1CCN(c2nnc(-c3ccc(C)cc3)c3ccccc23)CC1", "inhibition": "76.8% (active)"}
{"smiles": "NNC(=O)c1ccc(Cl)cc1Cl", "inhibition": "-14.8%"}
{"smiles": "COc1ccc2nc(N3C(=O)C(O)=C(C(=O)c4ccco4)C3c3ccco3)sc2c1", "note": "(stereo unspecified)", "inhibition": "-2.11%"}
{"smiles": "CCc1ccc2c(c1)C1(NN=C(c3ccccc3)S1)C(=O)N2", "note": "(stereo unspecified)", "inhibition": "115% (active)"}
{"smiles": "COc1ccc(C(=O)Nc2ccc(C3(C#N)CCCC3)cc2)cc1OC", "inhibition": "82% (active)"}
{"smiles": "COc1ccc2cc(C(=O)NCC3CCCO3)[nH]c2c1", "note": "(stereo unspecified)", "inhibition": "-25.3%"}
{"smiles": "Cc1cccc(NC(=O)c2cccc(S(=O)(=O)N3CCCC3)c2)n1", "inhibition": "26.2%"}
{"smiles": "C=CCNC(=O)c1cc(-c2ccccc2O)on1", "inhibition": "44.1%"}
{"smiles": "COc1ccc(NC(=S)NCC2CCN(c3ccc(OC)cc3)C2)cc1", "note": "(stereo unspecified)", "inhibition": "27.5%"}
{"smiles": "COC(=O)C1=CN(C)C=C(C(=O)OC)C1c1ccc(Cl)cc1Cl", "inhibition": "-0.162%"}
{"smiles": "COc1ccc(C(=O)Nc2cccc(/C=C(/CCC(=O)O)c3nc4ccccc4s3)c2)cc1", "inhibition": "36.4%"}
{"smiles": "Cc1ccc(OCC(=O)Nc2ccc(N3CCN(C(=O)c4ccco4)CC3)cc2)c(C)c1", "inhibition": "78% (active)"}
{"smiles": "COc1cc(/C=C/c2ccc(/C=C/c3cc(OC)c(OC)c(OC)c3)cc2)cc(OC)c1OC", "inhibition": "51.2%"}
{"smiles": "NC1=NOC(=O)C1C1CCCCC1", "note": "(stereo unspecified)", "inhibition": "-14.7%"}
{"smiles": "O=C(N/N=C/c1cc([N+](=O)[O-])ccc1O)/C(=C\\c1cccs1)NC(=O)c1ccccc1", "inhibition": "113% (active)"}
{"smiles": "O=[N+]([O-])c1cccc(C=NN=Cc2ccccc2O)c1", "inhibition": "45.3%"}
{"smiles": "O=S1(=O)CSCS(=O)(=O)C1", "inhibition": "-19.5%"}
{"smiles": "Cc1nc(NC(=O)CN(C)S(=O)(=O)c2ccc(Cl)cc2)sc1C", "inhibition": "2.99%"}
{"smiles": "COc1ccc(CCN2CC(C(=O)OCC(=O)NCc3ccccc3Cl)CC2=O)cc1OC", "note": "(stereo unspecified)", "inhibition": "-1.72%"}
{"smiles": "Cc1nc(Nc2ccccc2C)c2cnn(C)c2n1", "inhibition": "-3.29%"}
{"smiles": "Nc1ccc2c(c1)C(O)c1ccc(Cl)cc1-2", "note": "(stereo unspecified)", "inhibition": "-14.5%"}
{"smiles": "CN(C)c1ccc(/C=N/Nc2cc(N3CCOCC3)nc(N3CCOCC3)n2)cc1", "inhibition": "78.8% (active)"}
{"smiles": "CCOC(=O)C/C(C)=N\\Nc1ccc([N+](=O)[O-])cc1[N+](=O)[O-]", "inhibition": "-9.86%"}
{"smiles": "COc1ccc(Nc2ncc(F)c(N3CCOCC3)n2)cc1", "inhibition": "22.2%"}
{"smiles": "CNN/C(N=Cc1ccc([N+](=O)[O-])s1)=N\\S(=O)(=O)c1cc(C)c(Cl)cc1SCc1ccccc1", "inhibition": "-9.94%"}
{"smiles": "CNc1nc(=O)n(C2CCCO2)cc1C", "note": "(stereo unspecified)", "inhibition": "0.704%"}
{"smiles": "COc1cccc2c1C(=O)c1c(O)c3c(c(O)c1C2=O)CC(O)(C(C)=NNC(=O)c1ccc(Cl)c(Cl)c1)CC3OC1CC(N)C(O)C(C)O1", "note": "(stereo unspecified)", "inhibition": "33.2%"}
{"smiles": "COc1ccc(OC)c(Cc2cnc3nc(N)nc(N)c3c2C)c1", "inhibition": "25.9%"}
{"smiles": "CC12CCCCC1=CC(=O)CC2", "note": "(stereo unspecified)", "inhibition": "-0.111%"}
{"smiles": "CN(C)c1ccc(Nc2c3c4c(cccc4n(C)c2=O)C(=O)c2ccccc2-3)cc1", "inhibition": "99.9% (active)"}
{"smiles": "Cc1ccc(S(=O)(=O)N2CCN(C(=O)COC(=O)/C=C/c3cccc(Cl)c3)CC2)c(C)c1", "inhibition": "-11.6%"}
{"smiles": "CS(=O)(=O)c1ccc2nc(NC(=O)c3ccc(Cl)nc3)sc2c1", "inhibition": "32.9%"}
{"smiles": "COc1cccc(C=CC(=O)C=CC=Cc2ccccc2)c1", "inhibition": "-11.1%"}
{"smiles": "COc1cccc(N(CC(=O)NC2CCCC2)C(=O)Cn2nnc(-c3ccc(C)cc3)n2)c1", "inhibition": "73.6% (active)"}
{"smiles": "CCC(=O)N1CCc2cc(Br)c(S(=O)(=O)NCCN3CCCCC3CC)cc21", "note": "(stereo unspecified)", "inhibition": "11.6%"}
{"smiles": "COc1ccc2c(c1)C(c1cccs1)=NNC(c1cccnc1)=N2", "inhibition": "-13.8%"}
{"smiles": "COC(=O)Cc1nc2c(N)nc(N)nc2[nH]c1=O", "inhibition": "-15.9%"}
{"smiles": "Cc1cccc(NC(=O)c2ccc([N+](=O)[O-])o2)c1", "inhibition": "0.0135%"}
{"smiles": "CN(C(=O)c1cccc(NC(=O)Cc2ccc(NC(=O)C3CCN(C(=O)C4CCCCC4)CC3)cc2)c1)C1CCC1", "inhibition": "28.2%"}
{"smiles": "CC(=O)Nc1cccc(-c2csc(Nc3cccc(C)n3)n2)c1", "inhibition": "76.4% (active)"}
{"smiles": "CCOc1ccc(S(=O)(=O)N2CCN(C(=O)c3oc4ccccc4c3C)CC2)cc1", "inhibition": "-15.2%"}
{"smiles": "Cc1ccc(NS(=O)(=O)c2ccc(C)c(NC(=O)COc3ccc4ccccc4c3)c2)c(C)c1", "inhibition": "78.5% (active)"}
{"smiles": "CCOC(=O)/C(=N\\Nc1ccccc1[N+](=O)[O-])c1csc(Nc2ccccc2)n1", "inhibition": "106% (active)"}
{"smiles": "O=C(O)C(c1cccs1)C1(O)CCCCC1", "note": "(stereo unspecified)", "inhibition": "-15.2%"}
{"smiles": "COc1ccccc1C(=O)NC(=S)Nc1ccccc1N1CCCCC1", "inhibition": "49.6%"}
{"smiles": "CCc1c(Nc2ccccc2Cl)nc(N)[nH]c1=O", "inhibition": "-15.3%"}
{"smiles": "COc1ccc(OC)c(NC(=O)CC(Cc2ccccc2OC)C(=O)O)c1", "note": "(stereo unspecified)", "inhibition": "-10.9%"}
{"smiles": "CC(C)C(=O)Nc1cccc(NC(=O)c2ccc([N+](=O)[O-])cc2Cl)c1", "inhibition": "-2.31%"}
{"smiles": "CCOc1ccc(NC(=O)CN2CCN(CC(=O)Nc3ccc(OC)cc3)CC2)cc1", "inhibition": "77.8% (active)"}
{"smiles": "CCOC(=O)C1(O)CC(C)=NN1C(=O)c1cccc(Br)c1", "note": "(stereo unspecified)", "inhibition": "5.6%"}
{"smiles": "Cn1c(N)cc(=O)n(C)c1=S", "inhibition": "-17.8%"}
